SMN2 splice enh: increases expression of the SMN2 splice variant; HEK293 SMN2-luciferase splicing reporter, luminescence, 30-36 h; Potency, µM (titrated, usually from 46.1 µM), hits mostly activators; 210,000 tested, 2.8% active; AID 1458; also: nearly all actives have a fitted effect of over 55% in size
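HEK293 cells carry an SMN2 […]–luciferase reporter in which exon 7 inclusion puts luciferase in frame. Cells were plated 10-12 h before compound addition, then incubated 30-36 h at 37C. ONE-Glo luminescence was read; sodium butyrate at 4.5 mM final served as control.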
ELG1 DNA repair: blocks ELG1-dependent DNA repair in HEK293T cells | HEK293T ELG1-luciferase reporter, luminescence, 16 h; DNA damage induced by 5-fluorouridine | Potency, µM (highest dose often 46.1 µM), most hits filed as inhibitors | 330,000 tested, 2.3% active; also: nearly all actives have a fitted effect of over 55% in size
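In this reporter screen, reduction of luminescence relative to DMSO vehicle indicated activity. Compounds and 5-fluorouridine were added together to 2,000 cells per well, incubated for 16 hr at 37 °C, then developed with ONE-Glo.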
NPC1 prom act: NPC1 promoter activation; 320,000 tested, 2.4% active; Huh7 NPC1 promoter luciferase reporter, 24 h; Potency, µM (doses to about 9.22 µM), usual class: activators; also: nearly all actives have a fitted effect of over 60% in size
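In 1536-well qHTS, Huh7 cells harboring an NPC1 promoter–luciferase construct received compound for 24 h; activation was quantified by luminescence following luciferase reagent addition.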
Rab9 promoter act: Rab9 promoter activation; Huh7 Rab9 promoter-luciferase reporter, luminescence, 24 h; Potency, µM (doses to about 9.22 µM), usual class: activators; 320,000 tested, 2.8% active; AID 485297; also: nearly all actives have a fitted effect of over 60% in size
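Quantitative HTS format; Huh7 Rab9-luciferase reporter cells (1500/well) receive compound 2 h post-plating, incubate 24 h at 37 °C, then get luciferase reagent for 10 min before luminescence reading.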
FLuc modulator: inhibits or activates purified firefly luciferase, miR-21 counter-screen; P08659; purified FLuc, Km substrates, luminescence inhibition; Potency, µM (titrated, usually from 57.5 µM), most hits filed as inhibitors; 360,000 tested, 6.9% active; also: nearly all actives have a fitted effect of over 55% in size
Target sequence (P08659 whole entry, looked up): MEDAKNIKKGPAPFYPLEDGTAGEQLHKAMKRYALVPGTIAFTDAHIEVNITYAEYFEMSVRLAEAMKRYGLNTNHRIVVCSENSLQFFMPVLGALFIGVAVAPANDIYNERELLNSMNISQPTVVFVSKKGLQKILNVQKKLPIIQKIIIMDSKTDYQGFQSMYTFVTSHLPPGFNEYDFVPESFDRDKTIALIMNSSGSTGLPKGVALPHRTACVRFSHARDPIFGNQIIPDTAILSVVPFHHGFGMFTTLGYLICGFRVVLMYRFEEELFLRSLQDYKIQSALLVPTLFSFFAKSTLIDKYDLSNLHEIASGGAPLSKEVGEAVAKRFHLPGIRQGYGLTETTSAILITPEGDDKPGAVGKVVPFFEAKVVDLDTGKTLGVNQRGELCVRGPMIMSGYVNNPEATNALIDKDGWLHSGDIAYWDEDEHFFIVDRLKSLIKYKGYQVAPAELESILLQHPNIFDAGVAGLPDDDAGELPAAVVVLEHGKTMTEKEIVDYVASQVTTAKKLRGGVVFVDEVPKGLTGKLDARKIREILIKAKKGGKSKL
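Purified P. pyralis luciferase (10nM final) with 10uM D-luciferin and 10uM ATP (Km levels) in 50mM Tris acetate pH 7.5, 10mM Mg acetate, 0.01% Tween-20, 0.05% BSA; qHTS 6-point titration, ~60 µM downward; luminescence read.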
ELG1 genotox: inducers of genotoxicity in HEK293T ELG1-luciferase cells | HEK293T ELG1-luciferase reporter, luminescence, 16 h | Potency, µM (top dose mostly 46 µM), hits mostly activators | 330,000 tested, 1.3% active | AID 504466; also: nearly all actives have a fitted effect of over 60% in size
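Reporter readout depends on ELG1 protein level, which increases with genetic stress. After 16 hr compound exposure at 37 °C, luciferase activity was quantified using ONE-Glo.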
Hits are given with their value; . = inactive; ? = inconclusive; / = not tested or not shown; [ ] = dose if it differs, or a comment. Sampled rows, rich in hits. Any-hit rate of the full collection: about 9.4%. Calls follow the shape of the dose curve; as a rule, active = well fitted curve in the direction sought with a large enough effect; inconclusive = small, poorly fitted or top-dose-only effect, or another doubt; inactive = no such curve, though single readings can be large; an effect the other way counts as inactive or inconclusive.

SMILES	SMN2 splice enh	ELG1 DNA repair	NPC1 prom act	Rab9 promoter act	FLuc modulator	ELG1 genotox
O=C(NNC(=O)c1ccccc1O)c1cccc(Br)c1	/	?	?	.	17µM	.
Cc1cc(NC(=O)c2ccc(-c3ccccc3[N+](=O)[O-])o2)no1	/	.	/	/	/	.
CCOc1ccc(NS(=O)(=O)c2ccc3c(c2)NC(=O)CCS3)cc1	/	/	/	/	.	/
COC(=O)c1ccc(-c2nc(O)c(C)s2)cc1	.	.	.	.	9.5µM	.
O=C(N=Nc1c(O)[nH]c2ccccc12)c1cccc(S(=O)(=O)Nc2ccccc2Cl)c1	.	.	.	.	21.3µM	.
O=S(=O)(Nc1cccc2ncccc12)c1cccs1	.	4.1µM	.	.	.	.
N#C/C(=C\c1ccc(F)cc1)C(=O)Nc1ccccn1	/	.	.	.	12µM	.
CCc1ccc(/C=C2\Oc3c(ccc(O)c3CN3CCN(C)CC3)C2=O)cc1	/	?	?	.	12µM	.
Nc1nc2ccc(N3CCOCC3)cc2s1	16µM	?	?	2.8µM	11µM	8.2µM
O=C(OCCc1ccccc1)c1cc(O)c(O)c(O)c1	/	?	.	.	24µM	?
COCCn1c(C)cc(C2=NNC(=Nc3ccccc3)SC2)c1C	?	?	0.35µM	0.4µM	0.76µM	?
COc1cccc(C(=O)COc2cccc(NC(=O)c3cccc([N+](=O)[O-])c3)c2)c1	.	13µM	.	.	?	.
Cc1ccc(-c2nnc(Nc3ccc(Br)cc3)c3ccccc23)cc1S(=O)(=O)N1CCOCC1	/	/	/	/	.	/
CC(NC(=O)COc1ccc(-c2nnco2)cc1)c1ccc(Cl)cc1Cl (centres undefined)	/	?	.	.	.	.
O=c1oc(-c2cccnc2)nc2ccccc12	.	.	.	.	.	.
CCOc1c2ccc(C(=O)NCc3ccc(C)cc3)cc2nn1CC	13µM	.	.	.	.	.
Cn1c(/C=N/Nc2nc3ccccc3[nH]2)nc2ccccc21	4µM	?	?	3.5µM	1.5µM	1.2µM
CCCCNc1nc(C)nc2c1nc(-c1ccccc1)n2CCCN(C)C	.	/	/	/	/	/
COc1ccc(CCNC(=O)COC(=O)c2ccccn2)cc1	/	.	/	/	/	.
Cc1ccc(C)c(-c2nnc(NC(=O)Cc3ccccc3)o2)c1	/	.	.	.	.	.
COc1ccc(NC(=S)Nc2ccccc2OC)c(OC)c1	.	.	.	.	.	.
Cc1cccc(NC(=O)CN2CCN(C(=O)c3ccc(-c4nc5ccccc5s4)o3)CC2)c1C	/	?	.	.	23.9µM	.
Cc1ccc2nc(-c3ccc(Cl)c(NC(=O)c4ccc5c(c4)OCCO5)c3)oc2c1	.	/	/	/	11µM	/
CC(=O)/C(N=Nc1cc(C)ccc1O)=C(\C)O	/	.	.	.	.	.
O=C(/C=C/Nc1ccccc1C(=O)O)c1cccs1	11µM	?	1.4µM	1µM	3.4µM	16µM
SMILES	SMN2 splice enh	ELG1 DNA repair	NPC1 prom act	Rab9 promoter act	FLuc modulator	ELG1 genotox
COc1ccc2oc(=O)c(C(=O)NC3CCCCCC3)cc2c1	/	?	.	.	15.1µM	?
Cc1[nH]c2ccccc2c1C(=O)CSC(=S)N(C)C1CCCCC1	.	?	.	.	15µM	.
CCn1c(COc2ccccc2C)nc2ccccc21	?	?	.	.	10.7µM	?
CC(=C/c1ccco1)/C=N/N1CCN(c2ccccc2)CC1	?	?	2.51µM	1.78µM	2.69µM	?
CC(C)(C)OC(=O)COc1ccc(/C=N/NC(=O)CN2CCCCC2)cc1	/	?	1.6µM	1.1µM	.	?
CCc1ccc(-c2csc(-c3c[nH]c4ccccc34)n2)cc1	12.6µM	?	2.51µM	1.12µM	21.3µM	?
Cc1cc(C)c(NC(=O)C(C)n2nc(-c3ccc(C)c(C)c3)ccc2=O)c(C)c1 (centres undefined)	/	/	/	/	.	/
CCCNC(=S)N1CCC(C(=O)c2ccc(F)cc2)CC1	/	.	.	.	.	.
O=C(N/N=C/c1cccnc1)c1ccc(NC(=O)c2cccc(Cl)c2)cc1	/	.	.	.	.	.
O=C(Nc1cccc2ccccc12)c1ccc([N+](=O)[O-])s1	.	16.4µM	.	.	.	.
O=c1c2ccccc2n(Cc2ccccc2F)c(=O)n1-c1cccc(F)c1	.	/	/	/	.	/
CC(=O)Nc1ccc(-c2nnc3n(Cc4ccc(C)cc4)c(=O)c4ccccc4n23)cc1	/	/	/	/	.	/
COc1ccc(-c2csc(NC(=O)CSCC(=O)Nc3cc(C)on3)n2)cc1	/	.	.	.	?	.
Cc1nc(NC(=O)/C=C/c2ccccc2)sc1C(=O)N(C)C	.	?	.	?	13.5µM	.
COc1cccc2cc(-c3ccccc3)c(=O)oc12	11µM	?	2.5µM	2.8µM	8.5µM	?
O=C(COc1ccc(CO)cc1Cl)Nc1ccc(F)cc1	.	?	2µM	1.1µM	0.85µM	0.37µM
CCCn1c(SCC(=O)NC2CCCC2)nnc1-c1cccnc1	/	.	.	.	.	.
COc1ccccc1CN(C)CC(=O)Nc1cccc2ccccc12	/	.	.	.	.	.
Cc1cc(C)nc(NC(=O)/C=C/c2cccs2)c1	/	?	?	3.5µM	13µM	?
Clc1ccc(C#Cc2cccnc2)cc1	/	?	.	.	13µM	.
CCCCCCCCC/C=C/CC1CC(=O)OC1=O (centres undefined)	.	/	/	/	/	/
Clc1ccc2nc3c4ccccc4cnn3c2c1	2.8µM	?	.	.[1.84 µM]	1.9µM	8.2µM
Cc1cccc(C(=O)N/N=C/c2ccc[nH]2)c1	.	?	.	.	?	.
Cc1cccc(N2CCN(C(=O)CSCc3c(C)noc3C)CC2)c1C	.	.	.	.	?	.
COc1ccc(OC)c2[nH]c(=O)c(CCNC(=O)c3cc4ccccc4o3)cc12	.	18.4µM	.	.	.	.
O=C(NCCc1ccccc1)c1ccc(CSc2nc3cccnc3n2Cc2ccccc2)cc1	/	/	/	/	.	/
CSCCC(NS(=O)(=O)c1ccc2c(c1)oc(=O)n2C)C(=O)NCc1ccc(Cl)cc1 (centres undefined)	/	/	/	/	.	/
O=C(Nc1ccccn1)c1ccc2nc(-c3ccccc3)c(-c3ccccc3)nc2c1	?	.	.	.	.	.
CCN(CC)C(=O)CSc1ncnc2sccc12	.	?	.	.	.	.
O=C(/C=C/c1cccs1)Nc1ccc(Br)cn1	14µM	?	?	?	3µM	9.2µM
